ALDH1A1 block = ALDH1A1 (human) enzyme inhibition | AID 1030 | Potency, µM (highest dose often 75.3 µM), for the others: at the top dose activity, negative = inhibition, hits mostly inhibitors | Purified ALDH1A1, NADH fluorescence, propionaldehyde substrate | actives 7.3% (n = 220,000); active means well fitted inhibition curve with a large enough effect, not every such curve was filed as active; inconclusive means small, poorly fitted or top-dose-only effect, or another doubt; inactive means no such curve, though single readings can be large or run the other way;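 further: plate controls were no enzyme wells and a reference inhibitor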
PLK1 PBD block = inhibitors of human PLK1 polo-box domain binding; P53350; Plk1 PBD binding of FITC phosphopeptide, fluorescence polarization; Potency, µM, inactives show max response, negative = inhibition, usual class: inhibitors; actives 2.8% (n = 360,000); AID 720504; further: series mostly up to about 57 µM; nearly all actives have a fitted effect of over 65% in size
Target sequence (P53350 whole entry, looked up, the tested form may be a part): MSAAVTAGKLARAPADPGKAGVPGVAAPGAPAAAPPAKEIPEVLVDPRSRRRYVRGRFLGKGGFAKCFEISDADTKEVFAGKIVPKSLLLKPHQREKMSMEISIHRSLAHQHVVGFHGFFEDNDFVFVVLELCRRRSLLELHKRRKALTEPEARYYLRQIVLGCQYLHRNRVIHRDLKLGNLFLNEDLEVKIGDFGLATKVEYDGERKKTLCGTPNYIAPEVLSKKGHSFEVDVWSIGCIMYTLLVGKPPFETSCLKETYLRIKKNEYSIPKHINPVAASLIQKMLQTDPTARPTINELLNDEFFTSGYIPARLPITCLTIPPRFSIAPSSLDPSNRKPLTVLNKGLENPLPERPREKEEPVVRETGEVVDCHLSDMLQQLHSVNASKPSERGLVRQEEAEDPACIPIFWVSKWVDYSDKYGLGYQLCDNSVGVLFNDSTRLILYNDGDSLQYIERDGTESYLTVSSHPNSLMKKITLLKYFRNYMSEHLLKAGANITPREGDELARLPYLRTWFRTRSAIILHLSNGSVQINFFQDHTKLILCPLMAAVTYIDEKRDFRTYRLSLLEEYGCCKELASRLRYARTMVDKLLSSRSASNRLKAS
Gal4-VP16 FLuc = inhibits Gal4-VP16 luciferase reporter, ROR gamma counter-screen. AID 2546. actives 3.5% (n = 310,000). Potency, µM (titrated, usually from 53.6 µM), for inactives: at the top dose activity, negative = inhibition, usual class: inhibitors. Drosophila S2 Gal4-VP16 UAS-luciferase, luminescence, 20 h;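 further: Gal4-VP16 expression switched on by copper sulfate through the metallothionein promoter; nearly all actives have a fitted effect of over 50% in size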
RORg inh = blocks mouse ROR gamma transcriptional activity. AID 2551. actives 5.4% (n = 310,000). P51450. Potency, µM (titrated, usually from 53.6 µM), inactives show at the top dose activity change, negative = inhibition, most hits filed as inhibitors. Drosophila S2 Gal4-RORgamma UAS-luciferase reporter, 20 h; further: nearly all actives have a fitted effect of over 60% in size
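Luciferase reporter read in Schneider cells carrying Gal4-RORγ (mouse) and UAS-Photinus luciferase; cells given compound 1 h before 700 uM copper sulfate induction, then incubated 20 h at ambient temperature.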
Sfp inh = Sfp phosphopantetheinyl transferase inhibition; Biochemical Sfp PPTase activity, qHTS; Q9F4F7; actives 3.5% (n = 310,000); Potency, µM, for the others: largest response in the series, negative = inhibition, hits mostly inhibitors;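 further: the enzyme is Sfp with the accession as filed and its product quenches rhodamine fluorescence; 0% = enzyme reaction without inhibitor and -100% = no enzyme wells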
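Buffer: 50 mM Hepes-Na pH 7.6, 10 mM MgCl2, 0.01% Nonidet P-40, 0.01% BSA. Enzyme 15 nM, pre-exposed to compound 15 min; substrates then added and fluorescence change tracked over 30 min.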
The depositor's hits bear a star; ! = not confirmed by another sample; [ ] = dose if it differs, or a comment. Compounds with a hit are over-represented: about 12% of the library has one in this group of screens. Unless noted, the call rests on the fitted dose curve; in most records, active means well fitted curve in the direction sought with a large enough effect; inconclusive means small, poorly fitted or top-dose-only effect, or another doubt; inactive means no such curve, though single readings can be large; an effect the other way counts as inactive or inconclusive. Unless noted, on the % scale 0 is the no-effect control and ±100 the full control effect; potency means the concentration at half of the fitted maximal effect.

`CN(c1ncc(C(F)(F)F)cc1Cl)n1cc(C(=O)O)c2ccccc2c1=O` gave ALDH1A1 block 3.3%, PLK1 PBD block -1.7%, Gal4-VP16 FLuc 12.3%, RORg inh -5.1% and Sfp inh 11.9%.
`Cc1ccc(Nc2nc(=O)c3cccnc3s2)cc1` gave ALDH1A1 block -0.3%, PLK1 PBD block -4.6%, Gal4-VP16 FLuc 20.3%, RORg inh 40.4% and Sfp inh 8.3%.
`Cc1ccc(C)c(C(=O)Cn2ncc(Cl)c(Cl)c2=O)c1` gave ALDH1A1 block 14.1µM*, PLK1 PBD block -12.9%, Gal4-VP16 FLuc inconclusive, RORg inh inconclusive and Sfp inh -8.3%.
O=C(COc1ccc([N+](=O)[O-])cc1)NNC(=S)NC(=O)c1ccc(Br)cc1 was read as ALDH1A1 block 8.91µM*, PLK1 PBD block 13.4µM*, Gal4-VP16 FLuc inconclusive, RORg inh 3.16µM* and Sfp inh 44.7µM*.
C/C(=N\Nc1ncc(Cl)cc1Cl)c1ccc(C#N)cc1 was read as ALDH1A1 block 8.6%, PLK1 PBD block 2.3%, Gal4-VP16 FLuc 0.6%, RORg inh inconclusive and Sfp inh 10.7%.
`C/C(CC(=O)Nc1cccc(Br)c1)=N\NC(=O)c1ccc(O)cc1O` gave PLK1 PBD block 1.8%, Gal4-VP16 FLuc inconclusive, RORg inh 0.891µM* and Sfp inh 3.7%.
NNC(=O)c1cc(C2CC2)nc2ccc(Br)cc12 was read as PLK1 PBD block -5.9%, Gal4-VP16 FLuc -8.2%, RORg inh -18.5% and Sfp inh 6.4%.
`CCCS(=O)(=O)NC(=O)C1(C)CCN(C(=O)c2cccc(C(F)(F)F)c2)C1` (stereo not drawn) gave PLK1 PBD block -11.3%.
Screening Cc1ccc(C(=O)Cc2ccccc2)cc1 returned PLK1 PBD block 0.0%.
Screening COC(=O)NC(c1ccccc1)c1c[nH]c2ccc(OC)cc12 (stereo not drawn) returned ALDH1A1 block 1.9%, Gal4-VP16 FLuc -3.8%, RORg inh -5.4% and Sfp inh 18.9%.
CN(C)c1nc(SCC(=O)Nc2ccccc2)nc(N2CCOCC2)n1 was read as ALDH1A1 block 25.1µM*, PLK1 PBD block -4.7%, Gal4-VP16 FLuc -9.1%, RORg inh -24.3% and Sfp inh -8.4%.
Screening O=C1OC2(CCCCC2)CC2=C1C1O[C@](c3ccsc3)(Cc3c1ccc1ccccc31)O2 returned Gal4-VP16 FLuc -21.6%[10 µM], RORg inh -19.8%[10 µM] and Sfp inh 2.6%.
For [O-]/C(=C(\C(=S)Nc1ccccc1F)[n+]1ccccc1)c1ccc(-c2ccccc2)cc1 the results were ALDH1A1 block 17.8µM*, PLK1 PBD block -16.6%, Gal4-VP16 FLuc -10.1%, RORg inh -25.2% and Sfp inh 17.8µM*.
`N#CC1=C(N)SC(N)=C(C#N)C1Cc1ccccc1` gave ALDH1A1 block 8.91µM*, PLK1 PBD block 25.4%, Gal4-VP16 FLuc 4.4%, RORg inh 7.2% and Sfp inh inconclusive.
For COc1ccc(NC(=S)Nc2cc(C)ccn2)c(OC)c1 the results were ALDH1A1 block 3.7%, PLK1 PBD block -5.5%, Gal4-VP16 FLuc 3.16µM*, RORg inh 6.31µM* and Sfp inh 15.5%.
`CCN(CC)C(=O)CN1CCN(c2ncccn2)CC1` gave ALDH1A1 block -5.9%, PLK1 PBD block 1.1%, Gal4-VP16 FLuc -10.5%, RORg inh -1.7% and Sfp inh 89.1µM*.
Screening CCOC(=O)c1ccc2nc(C)c3c(c2c1)OC(C)C3 (stereo not drawn) returned ALDH1A1 block inconclusive, PLK1 PBD block -1.6%, RORg inh -13.9%[0.365 µM] and Sfp inh 3.0%.
`Cc1cnc2nc(-c3ccccc3)ccc2c1` gave PLK1 PBD block 1.7%.
Screening O=C1Nc2cc(Br)ccc2C1(O)c1ccccc1O (stereo not drawn) returned PLK1 PBD block -3.8%, Gal4-VP16 FLuc -3.3%, RORg inh -11.1% and Sfp inh 4.9%.
Screening Cc1cc(C)cc(S(=O)(=O)c2cnc3ccccc3n2)c1 returned ALDH1A1 block -6.2%, PLK1 PBD block 3.77µM*, Gal4-VP16 FLuc inconclusive, RORg inh inconclusive and Sfp inh -17.7%.
`C[S+](C)CC[C@H](N)C(=O)O` gave Gal4-VP16 FLuc -7.9%, RORg inh -5.0% and Sfp inh 1.7%.
C[C@]12C=CC(=O)N[C@@H]1CC[C@@H]1C2CC[C@]2(C)C(C(=O)Nc3cc(C(F)(F)F)ccc3C(F)(F)F)CC[C@@H]12 (stereo partly drawn) was read as Gal4-VP16 FLuc -29.2%, RORg inh 1.5%[10 µM] and Sfp inh 6.9%.
For CCOc1ccccc1C(=O)N/N=C/c1c[nH]c2ccccc12 the results were ALDH1A1 block 5.0%, PLK1 PBD block -0.1%, Gal4-VP16 FLuc inconclusive, RORg inh 15.8µM* and Sfp inh 5.5%.
Cc1ccc(Cl)cc1S(=O)(=O)N1CCC(C(=O)NC2CCN(Cc3ccccc3)CC2)CC1 was read as PLK1 PBD block 6.0%, Gal4-VP16 FLuc 22.4µM*, RORg inh inconclusive and Sfp inh 0.1%.
For COc1ccc(-c2csc(N(CC3CCCO3)C(=O)c3cccs3)n2)cc1 (stereo not drawn) the results were ALDH1A1 block inconclusive, PLK1 PBD block 2.0%, Gal4-VP16 FLuc -1.6%, RORg inh 11.3% and Sfp inh 19.1%.
Screening Cc1ccc(/C=N/c2sc3c(c2C#N)CCCCC3)o1 returned ALDH1A1 block inconclusive, PLK1 PBD block -15.0%, Gal4-VP16 FLuc inconclusive, RORg inh -2.0% and Sfp inh 50.1µM*.
C=CCn1c(SCC(=O)Nc2nnc(C)s2)nnc1-c1cccnc1 was read as ALDH1A1 block 4.3%, PLK1 PBD block 21.2µM*, Gal4-VP16 FLuc -6.0%, RORg inh 12.7% and Sfp inh -8.8%.
Cc1ccc(OCCOCCNC(C)(C)C)c([N+](=O)[O-])c1 was read as ALDH1A1 block -5.0%, PLK1 PBD block 3.2%, Gal4-VP16 FLuc 1.0%, RORg inh -43.9% and Sfp inh -1.1%.
For COc1ccc(C(=O)Oc2ccc[nH]c2=O)cc1 the results were PLK1 PBD block -8.3%, Gal4-VP16 FLuc -6.6%, RORg inh 13.2% and Sfp inh 6.2%.
Screening CC(O)(c1cccnc1)c1nc(-c2cccc(C(F)(F)F)c2)cs1 (stereo not drawn) returned PLK1 PBD block -7.4%.
O=C(N/N=C/c1sc(N2CCCCC2)nc1-c1cccs1)C1CC1 was read as ALDH1A1 block 22.4µM*, PLK1 PBD block -14.1%, Gal4-VP16 FLuc inconclusive, RORg inh 7.08µM* and Sfp inh 56.2µM*.
Cc1ccc(N(CC2=NCCN2)c2cccc(O)c2)cc1 was read as ALDH1A1 block -14.0%, PLK1 PBD block 0.9%, Gal4-VP16 FLuc 7.4%, RORg inh 14.5% and Sfp inh 79.4µM*!.
O=C(Nc1cccc(S(=O)(=O)N2CCOCC2)c1)c1cc2c(s1)CCC2 was read as ALDH1A1 block 3.16µM*, PLK1 PBD block -7.9%, Gal4-VP16 FLuc 10.8%, RORg inh inconclusive and Sfp inh -2.2%.

Assay outcomes as filed in PubChem BioAssay.
